The list is not random: actives were taken first. Their share in the collection is about 6.2%.
KB-V1 MDR tox = KB-V1 MDR subline cytotoxicity. Potency, µM (series often up to 46.1 µM), usual class: cytotoxic. 400,000 tested, 3.4% active. KB-V1 MDR cells viability, CellTiter-Glo, 72 h; also: % is scaled to controls: 0 for no effect and ±100 for the full control effect; nearly all actives have a fitted effect of over 60% in size
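Readout: CellTiter-Glo luminescence, 10 min after addition. Cells: KB-V1 MDR subline, 72 h at 37 degrees C with compound. Analysis: corrected, normalized data fitted to concentration-effect curves.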
ATXN2 expr inh = inhibitors of ATXN2 expression; HEK-293 ATXN2-luciferase reporter, luminescence, 24 h; Potency, µM (doses to about 57 µM), for the others: at the top dose activity change, negative = inhibition, hits mostly inhibitors; 360,000 tested, 0.72% active; AID 1745845; also: % is scaled to controls: 0 for no effect and ±100 for the full control effect; nearly all actives have a fitted effect of over 55% in size
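qHTS (up to 57 uM final) was run with 24 h compound exposure of reporter cells at 37 °C. Each well was multiplexed: SteadyGlo luminescence measured ATXN2-luciferase expression after a fluorogenic Gly-Phe-AFC viability readout (25 uM final).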
HT1080NT lethal = kills 2HG-producing HT-1080-NT fibrosarcoma cells; AID 686970; Potency, µM (doses to about 46.1 µM), inactives show top-dose activity, negative = less viability, actives largely listed as cytotoxic; HT-1080-NT fibrosarcoma viability, CellTiter-Glo ATP luminescence, 48 h; 360,000 tested, 1.6% active;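 also: NT is the 2HG producing partner of a matched IDH1 knockdown line; 0% = DMSO-treated cells and -100% = media-only wells without cells; nearly all actives have a fitted effect of over 55% in size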
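Fibrosarcoma NT cells, 750 per well in 5% FBS RPMI, were exposed to compound for 48 hours. Viability: CellTiter-Glo luminescence.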
S2 tox = viability counter-screen for ATXN expression inhibitors | S2 cells (HEK-293 line with an ATXN2-luciferase reporter) viability, CellTiter-Fluor protease fluorescence, 24 h | AID 651635 | 400,000 tested, 0.49% active | Potency, µM (top dose mostly 56.7 µM), most hits filed as cytotoxic; also: nearly all actives have a fitted effect of over 40% in size
KB-3-1 cytotox = KB-3-1 parental cell cytotoxicity; KB-3-1 viability, CellTiter-Glo ATP luminescence, 72 h; AID 1347075; 400,000 tested, 1.4% active; Potency, µM (doses to about 46.1 µM), actives largely listed as cytotoxic; also: % is scaled to controls: 0 for no effect and ±100 for the full control effect; nearly all actives have a fitted effect of over 60% in size
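Cytotoxicity in the drug-sensitive parental line KB-3-1 was scored as loss of CellTiter-Glo luminescence following 72 h incubation with compound. Values come from curve fitting of normalized concentration-response data.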
HT1080 IDH1KD tx = HT-1080 IDH1 knockdown cell toxicity (counter line); Potency, µM (titrated, usually from 46.1 µM), for inactives: at the top dose activity, negative = toxicity, actives largely listed as cytotoxic; 360,000 tested, 2% active; AID 686971; HT-1080 IDH1 knockdown viability, ATP luminescence, 48 h;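 also: 0% = DMSO wells and -100% = cell-free medium wells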
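Assay cells: HT-1080 with IDH1 knockdown, 750 per well, RPMI/5% FBS. Exposure: 48 h at 37 °C following 2 h pre-incubation. Read: CellTiter-Glo luminescence; fitted concentration-response, curve class assigned.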
Numbers without * were called inactive; i = inactive; ? = inconclusive; . = not tested or not shown; [ ] = another dose, or the depositor's remark. Calls follow the shape of the dose curve; as a rule, active = well fitted curve in the direction sought with a large enough effect; inconclusive = small, poorly fitted or top-dose-only effect, or another doubt; inactive = no such curve, though single readings can be large; an effect the other way counts as inactive or inconclusive. Potency is read from the fitted curve at half-maximal effect.

SMILES	KB-V1 MDR tox	ATXN2 expr inh	HT1080NT lethal	S2 tox	KB-3-1 cytotox	HT1080 IDH1KD tx
COc1cc2c(cc1NC(=O)c1ccccc1C)n(C)c(=O)n2C	i	1%	.	i	i	.
COc1ccc2ccccc2c1/C=N/NC(=S)Nc1cc(S(=O)(=O)N2CCOCC2)ccc1N1CCOCC1	i	4%	-2%	i	?	-3%
CCOC(=O)/C=C/S(=O)(=O)c1ccc(NC(C)=O)cc1	i	?	?	?	15µM*	?
COc1ccc(-n2nnnc2-c2cnc(N3CCCC3)nc2C(F)(F)F)cc1	5.2µM*	-11%	-3%	i	18µM*	-21%
COc1ccc(-c2cc(C)no2)cc1S(=O)(=O)Nc1cccc(C(F)(F)F)c1	i	.	.	.	i	.
CCCCc1c(-c2ccccc2)ncn1CCc1ccccc1OC	10µM*	?	?	.	?	?
Cc1cc(C)cc(Nc2nc(-c3ccc(S(=O)(=O)N4CCCC4)cc3)cs2)c1	?	?	?	i	4.6µM*	?
Nc1c(-c2ccccc2)cnc2c(-c3ccccc3)cnn12	i	.	9%	i	i	0%
COc1ccc(NC(=O)c2oc3ccccc3c2NC(=O)C(C)(C)C)cc1	9.2µM*	1%	-1%	i	i	?
Fc1ccc(Nc2nc(N3CCOCC3)c3ccccc3n2)cc1	16µM*	-19%	-1%	i	?	-18%
Cn1cc(C(=O)NCCc2ccc(Cl)cc2)c(=O)c2cc(S(=O)(=O)N3CCCCC3)ccc21	i	3%	.	i	?	.
CC(C)(C)CC(C)(C)NCC(O)COc1c(F)cc(Br)cc1F (stereo not given)	21µM*	?	21µM*	?	?	21µM*
COc1ccc(S(=O)(=O)N(CC(=O)NCCSc2ccccc2)c2ccc(C)cc2)cc1	i	-3%	.	i	?	.
COc1cccc(-c2sc3ccccc3c2-c2ccc(OCCN3CCCCC3)cc2)c1	?	?	-8%	.	?	-15%
COc1ccc(NS(=O)(=O)c2cc(NC(=O)c3ccc(=O)[nH]n3)ccc2C)cc1	?	.	26µM*	i	?	?
CS(=O)(=O)N1N=C(c2ccco2)CC1c1ccc(Cl)cc1 (stereo not given)	16µM*	29%	-1%	i	i	-7%
Cc1ccc(S(=O)(=O)N2CCOCC2)cc1C(=O)OCC(=O)N1CCc2ccccc2C1	12µM*	7%	?	i	i	3%
O=C(NCC1CCN(c2ccc(S(=O)(=O)N3CCOCC3)cc2)CC1)Nc1ccccc1	i	-15%	-1%	i	i	-3%
O=C(Nc1ccccc1)c1ccc(Nc2c([N+](=O)[O-])cc([N+](=O)[O-])c3ccccc23)cc1	i	-22%	-13%	i	?	-21%
c1ccc2c(Nc3nnc(-c4ccncc4)s3)cccc2c1	15µM*	62%	4%	i	i	-7%
Cc1[nH]c2ccccc2c1C(c1ccccn1)N1CCCC1 (stereo not given)	i	35%	8%	i	i	6%
COc1cc(C(=O)Oc2ccccc2/C=N/NC(=O)c2ccc(C)cc2)cc(OC)c1OC	i	-10%	?	?	8.2µM*	?
C/C(=N\NC(=S)NC(C)C)c1ccccc1	i	-11%	4%	i	i	-1%
CC(C)COc1cccc(-c2cc(C(=O)N/N=C/c3ccncc3)c3ccccc3n2)c1	?	80%	-26%	i	?	18µM*
Cc1cccc(Cn2c(SCc3ccc(C(=O)NCc4ccccc4F)cc3)nc3cccnc32)c1	15µM*	-5%	.	?	?	.
SMILES	KB-V1 MDR tox	ATXN2 expr inh	HT1080NT lethal	S2 tox	KB-3-1 cytotox	HT1080 IDH1KD tx
CSc1nnc(-c2sc3cc(C(F)(F)F)cnc3c2-c2ccccc2)n1C	3.7µM*	-14%	?	i	6.5µM*	-27%[9.24 µM]
O=S(=O)(NCC(c1ccco1)N1CCN(c2ccccc2)CC1)c1ccc(F)cc1 (stereo not given)	23µM*	-10%	-5%	i	i	-10%
Cc1ccc(N(CC(=O)NCCSc2nc3ccccc3s2)S(=O)(=O)c2ccccc2)c(C)c1	8.2µM*	-19%	-7%	?	?	-20%
CCOc1cc(CN2CCC(CO)(Cc3cccc(C(F)(F)F)c3)CC2)ccc1OC	i	-17%[2.22 µM]	21µM*	?	26µM*	21µM*
Cc1cccc(Cc2c(C)nc3nc(SCc4ccccc4F)nn3c2C)c1	i	1%	.	i	i	.
Cc1ccc(N(CC(=O)N2CCN(c3ccc(Cl)cc3)CC2)S(=O)(=O)c2c(C)noc2C)cc1	i	6%	.	i	?	.
CCN(CC)C1Oc2cc3c(cc2C(c2cccc(OC)c2O)C1C)OCO3 (stereo not given)	?	-24%	?	?	?	?
NC(=O)C1CCN(c2ncc(-c3cccc(N4CCOCC4)c3)s2)CC1	i	.	.	.	i	.
CC[C@@H](C)[C@H](NC(=O)OC(C)(C)C)c1nnc(S(=O)(=O)Cc2cc(C)ccc2C)o1	?	?	16µM*	.	i	10µM*
O=C(CSc1ncc(-c2ccccc2)nn1)NCc1ccco1	i	2%	-2%	?	i	-8%
O=c1c2ccccc2ncn1-c1ccc(Cl)cc1Cl	i	.	?	i	i	19%
Nc1nc2c(s1)CCc1ccccc1-2	?	2%	1%	i	i	0%
CC1=CC(O)=NS(=O)(=O)O1	i	.	.	.	?	.
Cc1ccc2c(c1)c1c(n2CC(O)Cn2c(C)nc3ccccc32)/C(=N\O)CCC1 (stereo not given)	?	-37%	21µM*	?	?	?
COc1cc(OC)cc(-c2nnc(SCC(=O)N(C(C)C)C(C)C)o2)c1	i	2%	4%	i	i	-1%
CCOc1ccc(-c2cc(C(=O)N3CCN(S(=O)(=O)c4cc(Cl)ccc4OC)CC3)[nH]n2)cc1	?	.	.	.	i	.
Cc1ccc(C(NC(=O)C2CCN(Cc3ccc(Oc4ccccc4)cc3)CC2)c2ccccn2)cc1 (stereo not given)	i	?	15µM*	?	i	21µM*
Cc1nnc(N2CCC(C(=O)NCCC(C)C)CC2)c2nn(-c3ccc(Cl)cc3)c(C)c12	i	-11%	.	i	i	.
O=C(NNc1ccccc1)C(=O)NNS(=O)(=O)c1ccc(CCCl)cc1	i	.	?	i	?	?
Cc1cc(C)cc(NC(=O)CCCn2c3ccccc3c(=O)c3ccccc32)c1	?	?	.	i	?	.

Compound activity (PubChem BioAssay)
